The list is not random: actives were taken first. Their share in the collection is about 4.7%.
ATG4B inh – ATG4B (human) cysteine protease inhibition; ATG4B cleavage of LC3-PLA2, NBD-HPC fluorescence, 1 h; inhibition, % at 8.33 µM; 340,000 compounds, 0.51% hits; AID 504462; in the data active = inhibition above about 40%
Target sequence (Q9Y4P1 whole entry, looked up): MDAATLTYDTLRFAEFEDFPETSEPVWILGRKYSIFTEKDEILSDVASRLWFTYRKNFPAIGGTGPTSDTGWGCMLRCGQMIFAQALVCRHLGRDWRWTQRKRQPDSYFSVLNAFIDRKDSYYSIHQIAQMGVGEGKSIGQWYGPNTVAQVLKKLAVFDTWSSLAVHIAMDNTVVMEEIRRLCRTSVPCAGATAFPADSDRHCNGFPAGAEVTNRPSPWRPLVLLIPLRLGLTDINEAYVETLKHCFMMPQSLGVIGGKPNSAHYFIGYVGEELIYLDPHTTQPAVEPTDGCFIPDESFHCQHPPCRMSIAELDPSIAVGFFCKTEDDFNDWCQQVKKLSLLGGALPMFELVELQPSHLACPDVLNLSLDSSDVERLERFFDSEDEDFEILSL
TIM10 inh – growth inhibitors of TIM10 yeast strain | S. cerevisiae TIM10 strain growth, BacTiter-Glo luminescence, 24 h | inhibition, % at 10 µM | 330,000 compounds, 1.4% hits;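 active = inhibition of 40% or more at the single tested concentration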;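 also: wild-type TIM10 isogenic control strain grown at permissive 25 °C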
SKKanGAS inh – inhibitors of SKKanGAS S. pyogenes growth in kanamycin (SK-promoter or general growth effect). inhibition, % at 7.5 µM. BacTiter-Glo, 6 h. AID 1662. 300,000 compounds, 1.3% hits;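 active = mean replicate score, as percent of positive control median, at least 50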;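 also: strain carries kanamycin resistance gene driven by streptokinase promoter and grows in 40 µg/ml kanamycin; loss of luminescence reflects streptokinase promoter inhibition or plain growth inhibition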
tim10-1 inh – tim10-1 yeast growth inhibition; inhibition, % at 20 µM; 330,000 compounds, 2.2% hits; S. cerevisiae tim10-1 ts strain growth, BacTiter-Glo, 24 h; AID 463190;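 active = inhibition of at least 40%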;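 also: mutant grown at 25 °C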
PfHsp90 yeast 2 – growth inhibition of yeast expressing Plasmodium Hsp90; S. cerevisiae expressing PfHsp90, BacTiter-Glo ATP, 48 h; yeast lacking PDR1 and PDR3 efflux regulators; inhibition, % at 9.4 µM; 310,000 compounds, 0.32% hits;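 active = every replicate shows inhibition above about 80%, whatever the replicate mean, limit read from the data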
tim23-1 inh – growth inhibitors of tim23-1 mutant yeast; S. cerevisiae tim23-1 growth, BacTiter-Glo luminescence, 24 h; inhibition, % at 20 µM; 330,000 compounds, 1.3% hits;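 active = growth inhibition of the mutant yeast at or above 50%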;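 also: temperature-sensitive mutant grown at 25 °C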
tim10-1 confirm – confirmation of tim10-1 mutant yeast growth inhibitors; inhibition, % at 20 µM; 7,400 compounds, 56% hits; S. cerevisiae tim10-1 ts strain growth, BacTiter-Glo, 24 h; shares compounds with tim10-1 inh; AID 463213;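 active = inhibition of yeast growth at or above a set limit in either of two repeat tests at 20 µM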;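 also: tim10-1 mutant grown at permissive 25 °C to find synthetic lethal compounds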
Of the large screens only hits and unclear results are named; the others gave an inactive call (follow-up assays come after a bar, where shown); ! = a repeat was not active.

c1ccc(Nc2cccc(Nc3ccccc3)c2)cc1	tim10-1 inh 53.8 | tim10-1 confirm 76.5
O=C(CN1CCCC(O)C1)N1c2ccccc2Sc2ccc(C(F)(F)F)cc21 (stereo not given)	none
O=C(CCN1CCN(c2ccccc2F)CC1)Nc1ccccc1Cl	none
CC1Cc2ccccc2N1C1=CC(=O)CCC1 (stereo not given)	none (no result: PfHsp90 yeast 2)
CN(C)CCCNC(=O)/C=C/c1ccc2c(c1)OCO2	none
CSc1ccc(S(=O)(=O)NCc2ccccc2C)cc1	tim10-1 inh 47.3 | tim10-1 confirm inactive
O=C(N(c1ccccn1)c1ccccn1)C12CC3CC(CC(C3)C1)C2	tim10-1 inh 41.9 | tim10-1 confirm inactive
O=C(NCc1ccco1)c1cc2nc(-c3cccs3)cc(C(F)(F)F)n2n1	tim10-1 inh 43 | tim10-1 confirm inactive
CCN(CC)S(=O)(=O)c1cccc(C(=O)Nc2ccc3c(c2)OCO3)c1	none
O=C(c1ccc2c(c1)OCCO2)N1CCN(c2ncc(C(F)(F)F)cc2Cl)CC1	tim10-1 inh 48 | tim10-1 confirm 34
O=C(COc1c(Br)cc(Br)c2cccnc12)N1CCCCC1	none
Cc1ccc(S(=O)(=O)NC2(C(=O)O)CCCC2)cc1	none (no result: TIM10 inh, SKKanGAS inh, tim10-1 inh, tim23-1 inh)
CCOC(=O)C1CCN(c2cc3c(cc2NC(=O)c2ccccc2OCC)n(C)c(=O)n3C)CC1	tim10-1 inh 47.5 | tim10-1 confirm inactive
C/C(=C\C(=O)c1ccccc1)NNc1nc2ccccc2s1	tim10-1 inh 55 | tim10-1 confirm 39
COc1cccc(OC)c1C(=O)Nc1ccc2c(c1)N(S(=O)(=O)c1cccs1)CCC2	none
NS(=O)(=O)c1cccc(NC(=O)CCCC2CCCCC2)c1	none
COc1cccc(-c2nc(=S)c3c(n2Cc2ccco2)CCCC3)c1	tim10-1 inh 42 | tim10-1 confirm 40
CC(C)(C)C(=O)Nc1nnc(SCc2ccc(F)cc2)s1	tim10-1 inh 50 (no result: PfHsp90 yeast 2) | tim10-1 confirm 44
Cc1ccc(-n2nc3cc(C)c(N)cc3n2)cc1	tim10-1 inh 41 | tim10-1 confirm inactive
COc1ccc(CC(=O)OCC(=O)NC(=O)NC23CC4CC(CC(C4)C2)C3)cc1	tim10-1 inh 40 | tim10-1 confirm inactive
C/C=C(\C)C(=O)Nc1cccc(C2=NOC3(C2)C[C@H](C(N)=O)N(C(=O)C(c2ccccc2)c2ccccc2)C3)c1 (stereo not given in full)	none
COc1ccccc1C(=O)N1CCN(c2nc3cc(C)c(C)cc3cc2C#N)CC1	tim10-1 inh 43 | tim10-1 confirm inactive
CCOC(=O)c1ccc(NC(=S)NCCc2ccccc2)cc1	tim10-1 inh 41 | tim10-1 confirm inactive
Cc1nn(CCCC(=O)NCc2ccccc2)c(=O)c2nn(-c3ccccc3)c(C)c12	none
CCCc1nc([N+](=O)[O-])c(S(=O)(=O)c2ccccc2)n1CC(C)C	tim10-1 inh 50 | tim10-1 confirm inactive
O=c1c2[nH]c3ccc(F)cc3c2nc2n1CCS2	tim10-1 inh 46 | tim10-1 confirm 40
CC(=O)Nc1ccc(NC2=CC(=O)CC(C)(C)C2)cc1	none
O=S(=O)(NCCSc1ccccc1)c1ccc2c(c1)OCCO2	tim10-1 inh 41 | tim10-1 confirm inactive
Cc1ccc(NC(=O)c2sc3ncnc(N4CCN(c5ccccn5)CC4)c3c2C)c(C)c1	tim10-1 inh 48 | tim10-1 confirm inactive
COc1ccc(-c2nnc(SCc3cc(C)cc(C)c3)o2)cc1	none
Cc1onc(-c2ccccc2Cl)c1C(=O)c1ccccc1	none
O=C(O/N=C1\CCCc2ccccc21)c1cccc(Cl)c1	none (no result: PfHsp90 yeast 2)
CCCCCCCC(=O)O	none (no result: SKKanGAS inh)
CC(Oc1cccc(Br)c1)C(=O)NNC(=O)CCS(=O)(=O)c1ccccc1 (stereo not given)	none (no result: SKKanGAS inh)
Cc1cccc(NC(=S)NNC(=O)c2cccc([N+](=O)[O-])c2)c1	none
Cc1ccccc1OCC(=O)N/N=C/c1cn(Cc2ccccc2)c2ccccc12	none
Nc1ccccc1Nc1cc(-c2cccc(Cl)c2)nn1-c1ccccc1	tim10-1 inh 40.4 | tim10-1 confirm 34.1
Cc1ccc(CNC(=O)CC2Nc3c4ccccc4nc(=S)n3C2=O)cc1 (stereo not given)	none (no result: ATG4B inh, PfHsp90 yeast 2)
O=C(Cc1ccccc1)N/N=C/c1ccccc1OCc1ccc(Cl)cc1	none
COc1ccc(/C=C/C(=O)C2CC2)cc1Cn1nc(C)c([N+](=O)[O-])c1C	tim10-1 inh 47 | tim10-1 confirm 37
CN(C)CCN(C(=O)c1cccc2ccccc12)c1nc2cc3c(cc2s1)OCO3	tim10-1 inh 45 | tim10-1 confirm inactive
Oc1ccc(Cl)cc1CNc1ccccn1	none
Cc1cc(C)n(CCc2nc(-c3cc4ccccc4o3)cs2)n1	tim10-1 inh 43 | tim10-1 confirm inactive
CCCCOc1cccc(C(=O)NC(=S)Nc2cccnc2)c1	tim10-1 inh 43.3 | tim10-1 confirm inactive
C=C1/C(=C\C=C2/CCC[C@]3(C)[C@@H]([C@H](C)CCCC(C)(C)O)CC[C@@H]23)C[C@@H](O)C[C@@H]1O	tim10-1 inh 47.8 (no result: ATG4B inh, PfHsp90 yeast 2) | tim10-1 confirm inactive
CC(=O)Nc1ccc(NC(=O)C(C)OC(=O)/C=C/c2cnc3ccccc3n2)cc1 (stereo not given)	none
CSc1nsc(NC(=O)CCNC(=O)c2ccc([N+](=O)[O-])cc2)n1	none
CCN(CC)CCN(C(=O)c1ccc2c(c1)OCCO2)c1nc2ccc(C)cc2s1	tim10-1 inh 44 | tim10-1 confirm inactive
O=C(CCCSc1nc2ccccc2[nH]1)NCc1ccccc1F	none
CCOC(=O)c1ccc(S(=O)(=O)N2CCN(CC(=O)NC(=O)NC3CCCCC3)CC2)cc1	tim10-1 inh 44 | tim10-1 confirm inactive
CCOC(=O)C1=C(N)Oc2ccc3ccccc3c2C1c1ccc(O)c(OC)c1 (stereo not given)	tim10-1 inh 40 | tim10-1 confirm inactive
C=CCc1c(C)nc(SC)nc1Nc1ccccc1	tim10-1 inh 44 (no result: PfHsp90 yeast 2) | tim10-1 confirm inactive
Cc1cc(C)n(-c2nc3ccccc3c(=O)n2OCc2ccc(F)cc2)n1	none
Cc1nc2ccccc2n1CC(=O)OCC(=O)NC1CC1	none (no result: PfHsp90 yeast 2)
S=C(N/N=C/c1cccc2ccccc12)Nc1cccc(Cl)c1	tim10-1 inh 43 | tim10-1 confirm 37
Cc1ccc(Cl)cc1NC(=O)COC(=O)C12CC3CC(CC(C3)C1)C2	tim10-1 inh 47! | tim10-1 confirm 33
CC1(NC(=O)Cc2c(Cl)cccc2Cl)CCS(=O)(=O)C1 (stereo not given)	none (no result: SKKanGAS inh)
O=c1c2nnn(-c3cccc(F)c3)c2ncn1Cc1ccccn1	none (no result: PfHsp90 yeast 2)
COC(=O)c1cc(S(=O)(=O)N2CCOCC2)c(Cl)cc1N1CCOCC1	none
Cc1ccc2[nH]c(=O)c(CN(C(=O)c3cccc([N+](=O)[O-])c3)C(C)(C)C)cc2c1	none
CCCC/C(O)=C1\C(=O)CC(C)(C)CC1=Nc1ccccc1OC	tim10-1 inh 41.2 | tim10-1 confirm inactive

Screens deposited in PubChem BioAssay by several laboratories.
